Experimental data taken from PubChem BioAssay (NCI).
About 83,000 compounds went through this panel and 20% of them were active in at least one assay; those are over-represented in the sample as a whole.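 Assay: single dose, 48 h. Readout: percent growth (0 = no net growth; negative = cell death). Active: <10.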 Calls of active or inactive are those of the source.

Columns and labels:
Assay in all cases: NCI-60 one-dose screen, 48 h (100 = growth as untreated, 0 = no growth, -100 = all killed)
Conditions in all cases: 10 µM unless noted
NCI-H226 lung = system: NCI-H226 lung
NCI-H322M lung = system: NCI-H322M lung
HOP-62 NSCLC = system: HOP-62 NSCLC
NCI-H460 lung = system: NCI-H460 lung
HOP-92 NSCLC = system: HOP-92 NSCLC
NCI-H522 lung = system: NCI-H522 lung
A549/ATCC NSCLC = system: A549/ATCC NSCLC
786-0 renal = system: 786-0 renal
DU-145 prostate = system: DU-145 prostate
K-562 leukemia = system: K-562 leukemia
MALME-3M melanoma = system: MALME-3M melanoma
MDA-MB-231 breast = system: MDA-MB-231 breast
RXF 393 renal = system: RXF 393 renal
SF-268 CNS = system: SF-268 CNS
SF-295 CNS = system: SF-295 CNS
SF-539 CNS = system: SF-539 CNS
UACC-257 melanoma = system: UACC-257 melanoma
M14 melanoma = system: M14 melanoma
HCT-15 colon = system: HCT-15 colon
COLO 205 colon = system: COLO 205 colon

Measured: growth

COc1ccc(-c2nc3ccc(-c4nnc(SCC(=O)Nc5ccc(C(C)=O)cc5)o4)cc3[nH]2)cc1
inactive: NCI-H226 lung 100% | NCI-H322M lung 110% | HOP-62 NSCLC 113% | NCI-H460 lung 103% | HOP-92 NSCLC 114% | NCI-H522 lung 103% | A549/ATCC NSCLC 112% | 786-0 renal 105% | DU-145 prostate 110% | K-562 leukemia 85.6% | MALME-3M melanoma 87.8% | MDA-MB-231 breast 94.7% | RXF 393 renal 122% | SF-268 CNS 104% | SF-295 CNS 97.5% | SF-539 CNS 81.6% | UACC-257 melanoma 124% | M14 melanoma 91.9% | HCT-15 colon 100%

Clc1ccc2c(OCCCN3CCOCC3)c3oc4ccccc4c3nc2c1
inactive: NCI-H226 lung 33.7% | NCI-H322M lung 36% | HOP-62 NSCLC 63.6% | NCI-H460 lung 10.5% | HOP-92 NSCLC 45.3% | NCI-H522 lung 29% | A549/ATCC NSCLC 33.5% | 786-0 renal 27.4% | COLO 205 colon 12.8% | DU-145 prostate 22.9% | K-562 leukemia 19.8% | MALME-3M melanoma 12.5% | MDA-MB-231 breast 32.3% | RXF 393 renal 26.7% | SF-268 CNS 38.3% | SF-295 CNS 26% | SF-539 CNS 22.9% | UACC-257 melanoma 59.8% | M14 melanoma 30.3% | HCT-15 colon 20.3%

COc1cc(/C=C/C(=O)c2ccc(C)cc2)ccc1Oc1nc(NCCO)nc(N2CCOCC2)n1
active: 786-0 renal -50.7% | K-562 leukemia 6.48% | M14 melanoma -64.4%
inactive: NCI-H226 lung 52% | NCI-H322M lung 102% | HOP-62 NSCLC 104% | NCI-H460 lung 69.2% | HOP-92 NSCLC 63.6% | NCI-H522 lung 76.9% | A549/ATCC NSCLC 97% | DU-145 prostate 87% | MALME-3M melanoma 71.6% | MDA-MB-231 breast 67.7% | RXF 393 renal 82.1% | SF-268 CNS 66.1% | SF-295 CNS 79.8% | SF-539 CNS 39.5% | UACC-257 melanoma 101% | HCT-15 colon 14.5%

OC1CCN(CCCOc2c3ccc(Cl)cc3nc3c2oc2ccc(Cl)cc23)CC1
inactive: NCI-H322M lung 15% | HOP-62 NSCLC 41% | MDA-MB-231 breast 24.5% | SF-268 CNS 27.4% | SF-295 CNS 17.8%
active: NCI-H226 lung 2.57% | NCI-H460 lung -75.2% | HOP-92 NSCLC 9.66% | NCI-H522 lung 9.65% | A549/ATCC NSCLC -52.9% | 786-0 renal -99% | COLO 205 colon -11.1% | DU-145 prostate -97.5% | K-562 leukemia -51.7% | MALME-3M melanoma -66.6% | RXF 393 renal -80.4% | SF-539 CNS -74.1% | UACC-257 melanoma -13.4% | M14 melanoma -93.8% | HCT-15 colon -83%

CN1C(=S)N(C)C2C1NN=C1SC(c3ccccc3)=CC(=O)N12 (stereo not given)
inactive: NCI-H226 lung 83.6% | NCI-H322M lung 104% | HOP-62 NSCLC 109% | NCI-H460 lung 103% | HOP-92 NSCLC 72.8% | NCI-H522 lung 87.2% | A549/ATCC NSCLC 93.7% | 786-0 renal 98% | DU-145 prostate 106% | K-562 leukemia 57.4% | MALME-3M melanoma 97.7% | MDA-MB-231 breast 83.3% | RXF 393 renal 97.8% | SF-268 CNS 108% | SF-295 CNS 98% | SF-539 CNS 90.8% | UACC-257 melanoma 99% | M14 melanoma 101% | HCT-15 colon 89.5%

CNC(=O)c1cc(-c2ccc(NC(=O)Nc3ccc(N4CCN(C)CC4)c(C(F)(F)F)c3)cc2)nc2cccnc12
active: NCI-H322M lung -78.4% | HOP-62 NSCLC -78.3% | NCI-H460 lung -76.3% | NCI-H522 lung -71.9% | A549/ATCC NSCLC -81.9% | 786-0 renal -97.1% | DU-145 prostate -81.7% | K-562 leukemia -56.9% | MALME-3M melanoma -85.5% | MDA-MB-231 breast -78.4% | RXF 393 renal -78.3% | SF-268 CNS -71.3% | SF-295 CNS -94.5% | SF-539 CNS -89.2% | UACC-257 melanoma -94.3% | M14 melanoma -94.2% | HCT-15 colon -79.5%
inactive: NCI-H226 lung 84.6% | HOP-92 NSCLC 79.5%

CCC/C=C/C=C/C(=O)N[C@@H](Cc1cc(F)cc(F)c1)C(=O)N[C@@H]1C(=O)N2CCC[C@H]2C(=O)N2CCCC[C@H]2C(=O)N[C@@H](C)C(=O)N2C[C@H](C)C[C@H]2C(=O)O[C@H]1C
inactive: NCI-H226 lung 19.9% | NCI-H322M lung 36.5% | HOP-62 NSCLC 31.6% | NCI-H460 lung 11.9% | HOP-92 NSCLC 23% | NCI-H522 lung 17.9% | A549/ATCC NSCLC 31.8% | 786-0 renal 37.8% | DU-145 prostate 22.6% | K-562 leukemia 17.6% | MALME-3M melanoma 30.8% | MDA-MB-231 breast 28.7% | RXF 393 renal 46.3% | SF-268 CNS 31.3% | SF-295 CNS 10.3% | SF-539 CNS 38.3% | UACC-257 melanoma 17% | M14 melanoma 16.5% | HCT-15 colon 16.2%

O=c1[nH]c2ccc(Cl)cc2cc1CSc1ccccc1Nc1nccc(-c2ccc(Cl)cc2)n1
inactive: NCI-H226 lung 115% | NCI-H322M lung 101% | HOP-62 NSCLC 101% | NCI-H460 lung 95.3% | HOP-92 NSCLC 87.6% | NCI-H522 lung 97.3% | A549/ATCC NSCLC 86.4% | 786-0 renal 93.6% | COLO 205 colon 116% | DU-145 prostate 94.5% | K-562 leukemia 71.6% | MALME-3M melanoma 90.4% | MDA-MB-231 breast 94.3% | RXF 393 renal 84.7% | SF-268 CNS 81.5% | SF-295 CNS 96.3% | SF-539 CNS 89.1% | UACC-257 melanoma 100% | M14 melanoma 102% | HCT-15 colon 91.5%
